RE007 growth inh = qHTS Assay for Inhibitors of the HIV-1 protein Vpr; Potency, µM (doses to about 92.2 µM), hits mostly inhibitors; AID 651644, 2012; 360,000 compounds, 0.21% hits; S. pombe RE007 Vpr strain, BacTiter-Glo ATP luminescence, 24 h; active means well fitted falling curve with a large enough effect; inconclusive means small, poorly fitted or top-dose-only effect; inactive means no such curve, though single readings can be large or run the other way; further: nearly all actives have a fitted effect of over 50% in size
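Fission yeast RE007 carrying one integrated HIV-1 vpr copy, seeded at OD 0.01 in PMG+AL medium with 23 nL pinned compound. Grown 24 h at 30 degrees; viability read by BacTiter-Glo luminescence after 5 min.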
TbPYK inhibitor = qHTS of Trypanosoma Brucei Inhibitors. pyruvate kinase (Trypanosoma brucei), Q57TT1. TbPYK enzyme, Kinase-Glo Plus ATP luminescence, 45 min. Potency, µM (top dose mostly 76.8 µM), actives largely listed as inhibitors. 410,000 compounds, 0.12% hits. AID 624173, 2012; further: nearly all actives have a fitted effect of over 50% in size
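ADP (130 uM final) triggers the TbPYK reaction after compound addition; incubation is 45 min at room temperature. Kinase-Glo Plus is then added and luminescence imaged. Normalized data are fitted to concentration-effect curves.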
Cycloheximide cs = Cycloheximide Counterscreen for Small Molecule Inhibitors of Shiga Toxin; cell reporter, cycloheximide protein synthesis inhibition counterscreen; max response, %; 300,000 compounds, 12% hits; AID 2314, 2010; in the data active means max response mostly above about 13%, no sharp cut-off; inactive means mostly below about 14%; further: read at 38.3 µM for the half of the compounds with a filed dose
FBPA Giardia inh = qHTS Assay for Inhibitors of Fructose-1,6-bisphosphate Aldolase from Giardia Lamblia | A8B2U2 | purified Giardia FBPA | Potency, µM (top dose mostly 59.6 µM), hits mostly inhibitors | 290,000 compounds, 0.71% hits | AID 2451, 2010; further: nearly all actives have a fitted effect of over 55% in size
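Giardia FBPA (40 nM reagent) was preincubated 10 min at RT with compound (up to 57.5 uM final), then substrate plus GAPDH/TPI/NAD/arsenate coupling system with diaphorase/resazurin was added; resorufin fluorescence (525/598 nm) was read after 20 min.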
LmPK inhibitor = qHTS Assay for Inhibitors of Leishmania Mexicana Pyruvate Kinase (LmPK); 290,000 compounds, 0.37% hits; AID 1721, 2009; Potency, µM (top dose mostly 57.5 µM), hits mostly inhibitors; Q27686; purified LmPK, Kinase-Glo ATP luminescence, 1 h
Target sequence (Q27686 whole entry, looked up): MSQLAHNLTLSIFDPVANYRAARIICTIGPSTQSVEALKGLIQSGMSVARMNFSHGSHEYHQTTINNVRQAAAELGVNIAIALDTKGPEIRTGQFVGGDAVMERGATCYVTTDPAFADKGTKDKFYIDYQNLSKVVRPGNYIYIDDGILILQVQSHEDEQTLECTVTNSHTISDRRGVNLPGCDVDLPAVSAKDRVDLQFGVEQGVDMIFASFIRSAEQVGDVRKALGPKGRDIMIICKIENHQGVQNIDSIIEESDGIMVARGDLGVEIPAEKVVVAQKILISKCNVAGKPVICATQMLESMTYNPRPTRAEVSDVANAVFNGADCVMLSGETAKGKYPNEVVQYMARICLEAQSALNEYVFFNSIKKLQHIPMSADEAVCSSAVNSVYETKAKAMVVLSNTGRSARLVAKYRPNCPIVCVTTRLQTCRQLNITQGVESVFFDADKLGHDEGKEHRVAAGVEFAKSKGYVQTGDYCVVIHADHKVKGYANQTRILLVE
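In 50 mM imidazole pH 7.2 with 7 mM MgCl2, LmPK (0.1 nM) turned over PEP (0.5 mM) and ADP (0.1 mM) for 1 h at room temperature. Luciferase read-out of ATP.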
Shiga toxin inh = A qHTS for Small Molecule Inhibitors of Shiga Toxin; Vero cells, Shiga toxin protein synthesis inhibition reporter; inhibition, % at 38.7 µM; AID 2315, 2010; 290,000 compounds, 9.2% hits; in the data active means inhibition mostly above about 28%, no sharp cut-off; inactive means mostly below about 43%
Numbers stand for hits; n = inactive; u = inconclusive; x = not tested or not shown; + = active, no number; [ ] = another dose, or the depositor's remark. The full list was thinned out, with hits kept by preference. Unless noted, the call rests on the fitted dose curve; in most records, active means well fitted curve in the direction sought with a large enough effect; inconclusive means small, poorly fitted or top-dose-only effect, or another doubt; inactive means no such curve, though single readings can be large; an effect the other way counts as inactive or inconclusive.

SMILES	RE007 growth inh	TbPYK inhibitor	Cycloheximide cs	FBPA Giardia inh	LmPK inhibitor	Shiga toxin inh
COc1ccc2c(C(=O)CN3CCSCC3)c[nH]c2c1	n	n	32	n	n	40
COc1ccc(NC(=O)C2CCN(S(=O)(=O)c3cccc(-c4noc(C)n4)c3)CC2)cc1OC	x	n	x	x	x	x
C(#Cc1ccccc1)CN1CCN(c2ccccn2)CC1	n	n	24.7	u	n	n
O=C(N/N=C/c1ccccc1Cl)c1cccc(F)c1	n	n	78	n	u	97
Cc1ccc(F)cc1NC(=O)CCC(=O)c1cccs1	n	n	n	n	n	n
COc1cc2oc(-c3ccc(O)cc3)cc(=O)c2c(O)c1OC	n	n	10	n	n	n
COc1cc(/C(C)=N/NC(=O)CSc2nncn2C)ccc1OCc1ccccc1Cl	n	n	37.7	n	n	84.4
COc1ccc2c(c1)c1c(c(=O)n(-c3ccc(OC)c(OC)c3)c(=O)n1Cc1ccc(F)cc1)n2C	x	n	x	x	x	x
O=C1/C(=C/Nc2ccc3c(c2)OCO3)CCc2ccccc21	u	u	n	14.1µM	12.6µM	n
O=C(Nc1cccc(S(=O)(=O)NCc2ccco2)c1)c1cc(-c2ccc(F)cc2)nc2ccccc12	n	n	38.7	n	n	69.6
N#C/C(=C\c1ccccc1C(=O)O)c1nc2ccccc2[nH]1	n	n	16.9	n	n	49.0
O=C(O)c1cccc(N2C(=O)c3ccc(Oc4ccc(Cl)cc4)cc3C2=O)c1	n	n	19.6	n	n	n
CCOC(=O)c1cc(-c2ccc(F)cc2)n(CCC(=O)NCc2ccc(C)cc2)c1C	x	n[15.4 µM]	x	x	x	x
c1ccc(-c2n[nH]c(-c3ccccc3)c2-c2nc3ccccc3[nH]2)cc1	n	n	n	n	n	n
CN(C)c1ccc(N=Nc2ccc(S(N)(=O)=O)cc2)cc1	n	n	51.9	n	n	89.4
Cc1nc(SCC(=O)OC(C)(C)C)c2c3c(sc2n1)CCCC3	x	n	x	x	x	x
COc1cccc(NC(=O)Nc2nc(SC)ns2)c1	n	n	54	n	n	100
Cc1cc2c(s1)c1cnn(Cc3cccc(F)c3)c(=O)c1n2C	x	x	n	x	x	n
CCSC1=N/C(=C\c2cccnc2)C(=O)N1c1ccccc1	n	n	n	n	n	n
COc1ccc(-c2ccc(SCC(=O)NC3CCCC3)nn2)cc1	n	n	x	x	x	x
CCN(CC)C(=O)c1ccc2nc(-c3ccccc3)c(-c3ccccc3)nc2c1	n	n	n	n	n	n
COc1cccc(/C=N/Nc2nnc(C)n2N)c1OCc1ccccc1Cl	n	n	n	n	n	n
Cc1ccc(SCC(c2ccccc2)N2CCN(C)CCC2=O)cc1 (centres undefined)	x	x	31	n	x	52
CCc1ccccc1NC(=O)Nc1ccon1	n	n	n	n	n	n
CCOc1ccc(NC(=O)CSc2oc(-c3ccc(C)cc3)nc2S(=O)(=O)c2ccc(C)cc2)cc1	x	n	x	x	x	x
SMILES	RE007 growth inh	TbPYK inhibitor	Cycloheximide cs	FBPA Giardia inh	LmPK inhibitor	Shiga toxin inh
O=C(/C=C/c1ccc(Cl)cc1)NC1CC2CCC1C2 (centres undefined)	n	n	25.7	n	n	128.8
Cc1sc(-c2cc3ccccc3oc2=O)nc1-c1ccc(Cl)cc1	x	n	x	x	x	x
CC(C)(C)OC(=O)N/N=C/c1cccc([N+](=O)[O-])c1	n	n	50	n	n[11.5 µM]	82
O=C(Cc1ccc(NC(=O)C2CCCN(C(=O)C3CC3)C2)cc1)Nc1cccc(C(=O)N2CCCCC2)c1 (centres undefined)	n	n	x	x	x	x
O=[N+]([O-])c1cc(C=NN2CCCCCC2)ccc1Cl	n	n	x	x	x	x
Cc1ccc(N2C(=O)CSC23C(=O)Nc2ccccc23)cc1F (centres undefined)	x	n	x	x	x	x
CC(=O)N1c2ccc(S(=O)(=O)NCCC(=O)Nc3ccc(Br)c(C)c3)cc2CC1C (centres undefined)	x	n	x	x	x	x
CCOc1ccc2nc(N3CCN(C(=O)c4ccc5c(c4)CCCC5)CC3)sc2c1	x	n	x	x	x	x
CCc1ccc(NC(=O)[C@H](C)NC(=O)C2CCN(C(=O)[C@@H](N)Cc3ccccc3)CC2)cc1	n	n	16	u	n	23
Cc1ccc(C)c(OCc2cc(C(=O)N3C[C@@H](C)O[C@@H](C)C3)no2)c1	n	n	48	x	n	87
CCc1cccc(C)c1NC(=O)Cn1ccn(-c2cccc(OC)c2)c(=O)c1=O	x	n	x	x	x	x
CCOC(=O)c1c(C)c(C(=O)Nc2cc(F)ccc2F)c(C)n1C	n	n	n	n	n	n
Cc1cc(C)cc(NC(=O)C(CC(C)C)NC(=O)C2CCCCC2)c1 (centres undefined)	x	n	x	x	x	x
CCOC(=O)c1cc(-c2ccccc2)n(-c2cccc(C(=O)Nc3cccc(C)c3)c2)c1C	x	n	x	x	x	x
Nc1c(Cl)ncnc1N/N=C/c1ccncc1	n	n	n	n	n	n
O=C(c1cc(COc2ccc(F)c(F)c2)on1)N1CCN(C/C=C/c2ccccc2)CC1	n	n	37	n	n	45
CC(C)CC(=O)Nc1c(C(=O)N2CCN(c3ccccc3F)CC2)oc2ccccc12	x	n	x	x	x	x
Cc1ccc2oc(/N=C(\N)NC(=O)C3CC3)nc2c1	n	n	55	n	n	65
CCn1c(COc2ccccc2C(N)=O)nc2ccccc21	n	n	n	n	n	n
S=C(NC1CCCCC1)N1CCc2ccccc2C1	u	n	38.1	n	n	+
COc1ccc(/C=N/NC(=O)OC(C)(C)C)cc1OC	n	n	14	n	n	+
Cc1c(C(=O)OCC(=O)c2ccc3c(c2)OCCO3)oc2ccccc12	n	n	36	n	n	59
O=C(CS(=O)(=O)Cc1ccccc1)Nc1nc2c(s1)CCCC2	n	n	n	n	n	n
COc1ccc(Nc2nnc(-c3ccncc3)s2)cc1Cl	n	n	49	n	n	71
COc1ccc(NC(=O)c2ccc(-c3csc(C)n3)cc2)cc1	n	n	35.8	n	n	78.5
SMILES	RE007 growth inh	TbPYK inhibitor	Cycloheximide cs	FBPA Giardia inh	LmPK inhibitor	Shiga toxin inh
O=C(O)CCC(=O)Nc1ccc(-c2nc3ccc(C(=O)c4ccccc4)cc3[nH]2)cc1	n	n	21	n	n	x
OC[C@@H]1OC(O)[C@H](O)[C@H](O)[C@H]1O (some centres undefined)	x	x	n	n	x	n
CCOC(=O)Cn1c(-c2ccccn2)nc2ccccc21	n	n	n	n	n	n
COC(=O)c1ccc2c(c1)N(Cc1ccccc1)C(=O)c1ccccc1S2(=O)=O	x	n	x	x	x	x
COc1ccc(C(=O)N/N=C/c2ccc(N3CCOCC3)o2)cc1OC	n	31.6µM	n	u	u	n
Cc1ccc(-c2nc3cccnc3s2)cc1NC(=O)Cc1ccccc1	x	n	x	x	x	x
O=C(c1cc(-c2ccccc2)n[nH]1)N1CCc2c([nH]c3ccccc23)C1c1ccccn1 (centres undefined)	n	n	n	n	n	n

Screening data from PubChem.
